Values joined by “and” are separate entries in the source; they are usually repeats but may differ in a detail not shown here. Equal values may be shown once. The campaign covered roughly 5,500 compounds. About 2,000 (36%) were called active. Inconclusive results (about 18%) are left out. Cut-off read from the data, not from the text of the source: active = normalized growth mostly below about 0.91 (no sharp cut-off); inconclusive = no clear call, values can overlap the other calls; inactive = mostly above about 0.92. Some of the results follow.
Test: chemical genetic growth profiling, strain panel (AID 1159580);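 note: tested at 20 µM; growth read once vehicle control cultures reached saturation at 30 °C; 1 = growth at the plate median or of vehicle wells; lower values mean less growth of the strain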
Settings: S. cerevisiae deletion strains, growth OD

Measured: normalized growth

Clc1ccc(CSC(Cn2ccnc2)c2ccc(Cl)cc2Cl)cc1 (stereo not given)
active: locus YAL021C, strain ccr4, stronger effect = lower value 0.067 | locus YAL026C, strain drs2, stronger effect = lower value 0.0648 | locus YAL030W, strain snc1, stronger effect = lower value 0.0596 | locus YBL061C, strain skt5, stronger effect = lower value 0.062 | locus YBR009C, strain hhf1, stronger effect = lower value 0.0601 | locus YBR021W, strain FUR4, stronger effect = lower value 0.0857 | locus YBR023C, strain chs3, stronger effect = lower value 0.0649 | locus YBR171W, strain sec66, stronger effect = lower value 0.076 | locus YBR229C, strain ROT2, stronger effect = lower value 0.0457 | locus YBR231C, strain swc5, stronger effect = lower value 0.064 | locus YBR279W, strain paf1, stronger effect = lower value 0.064 | locus YCL011C, strain gbp2, stronger effect = lower value 0.0611 | locus YCL016C, strain dcc1, stronger effect = lower value 0.0681 | locus YCL029C, strain bik1, stronger effect = lower value 0.0583 | locus YCL069W, strain vba3, stronger effect = lower value 0.0628 | locus YCR088W, strain abp1, stronger effect = lower value 0.0629 | locus YDL005C, strain med2, stronger effect = lower value 0.0743 | locus YDL035C, strain GPR1, stronger effect = lower value 0.0497 | locus YDL040C, strain nat1, stronger effect = lower value 0.059 | locus YDL074C, strain BRE1, stronger effect = lower value 0.0766 | locus YDL101C, strain DUN1, stronger effect = lower value 0.0543 | locus YDL134C, strain PPH21, stronger effect = lower value 0.048 | locus YDL185W, strain tfp1, stronger effect = lower value 0.0566 | locus YDL192W, strain arf1, stronger effect = lower value 0.0601 | locus YDR001C, strain nth1, stronger effect = lower value 0.0613 | locus YDR069C, strain doa4, stronger effect = lower value 0.0624 | locus YDR101C, strain arx1, stronger effect = lower value 0.0606 | locus YDR137W, strain rgp1, stronger effect = lower value 0.102 | locus YDR150W, strain NUM1, stronger effect = lower value 0.0543 | locus YDR159W, strain sac3, stronger effect = lower value 0.0874 | locus YDR162C, strain NBP2, stronger effect = lower value 0.0476 | locus YDR195W, strain ref2 0.129 | locus YDR297W, strain sur2, stronger effect = lower value 0.0568 | locus YDR318W, strain mcm21, stronger effect = lower value 0.0592 | locus YDR334W, strain swr1, stronger effect = lower value 0.0638 | locus YDR335W, strain msn5, stronger effect = lower value 0.0624 | locus YDR388W, stronger effect = lower value 0.0553 | locus YDR392W, strain spt3, stronger effect = lower value 0.0838 | locus YDR502C, strain sam2, stronger effect = lower value 0.0567 | locus YEL003W, strain gim4, stronger effect = lower value 0.054 | locus YEL037C, strain rad23, stronger effect = lower value 0.0579 | locus YEL061C, strain CIN8 (second series), stronger effect = lower value 0.0613 | locus YEL061C, strain CIN8, stronger effect = lower value 0.0475 | locus YER015W, strain faa2, stronger effect = lower value 0.0623 | locus YER016W, strain bim1, stronger effect = lower value 0.061 | locus YER110C, stronger effect = lower value 0.0729 | locus YER111C, strain swi4, stronger effect = lower value 0.0739 | locus YER155C, strain BEM2 (second series), stronger effect = lower value 0.0999 | locus YER155C, strain BEM2, stronger effect = lower value 0.0594 | locus YER167W, strain BCK2, stronger effect = lower value 0.0492 | locus YFR010W, strain ubp6, stronger effect = lower value 0.0712 | locus YGL078C, strain dbp3, stronger effect = lower value 0.0667 | locus YGL086W, strain mad1, stronger effect = lower value 0.0535 | locus YGL167C, strain pmr1, stronger effect = lower value 0.0756 | locus YGL173C, strain kem1, stronger effect = lower value 0.0697 | locus YGL227W, strain vid30, stronger effect = lower value 0.065 | locus YGL240W, strain doc1, stronger effect = lower value 0.0922 | locus YGL248W, strain PDE1, stronger effect = lower value 0.0451 | locus YGL253W, strain hxk2, stronger effect = lower value 0.0562 | locus YGR078C, strain PAC10, stronger effect = lower value 0.0475 | locus YGR135W, strain pre9, stronger effect = lower value 0.0572 | locus YGR229C, strain SMI1, stronger effect = lower value 0.0582 | locus YGR252W, strain gcn5, stronger effect = lower value 0.112 | locus YHR013C, strain ard1, stronger effect = lower value 0.101 | locus YHR027C, strain rpn1, stronger effect = lower value 0.0633 | locus YHR030C, strain SLT2, stronger effect = lower value 0.0493 and 0.0968 | locus YHR079C, strain IRE1 (second series), stronger effect = lower value 0.0556 | locus YHR079C, strain IRE1, stronger effect = lower value 0.104 | locus YHR094C, strain hxt1, stronger effect = lower value 0.0572 | locus YHR129C, strain ARP1, stronger effect = lower value 0.0541 | locus YHR142W, strain chs7, stronger effect = lower value 0.0779 | locus YHR200W, strain rpn10, stronger effect = lower value 0.0594 | locus YIL066C, strain RNR3, stronger effect = lower value 0.047 | locus YIL073C, strain SPO22, stronger effect = lower value 0.109 | locus YIL125W, strain kgd1, stronger effect = lower value 0.0629 | locus YIR030C, strain dcg1, stronger effect = lower value 0.0572 | locus YJL092W, strain hpr5, stronger effect = lower value 0.0607 | locus YJL095W, strain BCK1 (second series), stronger effect = lower value 0.0571 | locus YJL095W, strain BCK1, stronger effect = lower value 0.0582 and 0.0962 | locus YJL115W, strain asf1, stronger effect = lower value 0.0715 | locus YJL129C, strain trk1, stronger effect = lower value 0.0907 | locus YJL134W, strain LCB3, stronger effect = lower value 0.0474 | locus YJL154C, strain vps35, stronger effect = lower value 0.0605 | locus YJL164C, strain tpk1, stronger effect = lower value 0.0651 | locus YJL166W, strain qcr8, stronger effect = lower value 0.0602 | locus YJL168C, strain set2, stronger effect = lower value 0.0557 | locus YJL187C, strain SWE1 (second series), stronger effect = lower value 0.0452 | locus YJL187C, strain SWE1, stronger effect = lower value 0.0595 | locus YJR043C, strain POL32, stronger effect = lower value 0.0608 | locus YJR066W, strain TOR1, stronger effect = lower value 0.00124

Reference: PubChem BioAssay AID1159580 (chemical genetic matrix, 2015)
